An excerpt weighted towards active compounds, which were near 1.7% of everything screened.
LDHA inh: LDHA (human) enzyme inhibition | AID 1347041 | purified LDHA, NADH/diaphorase-resazurin fluorescence; active compounds read low | actives 0.15% (n = 480,000) | activity change, % (values are at about 110 or 230 µM); in the data active means activity change below about -30%; inconclusive means mostly about -25% to -30%
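Remaining NADH was detected by diaphorase (0.133 mg/mL) converting 37 µM resazurin to fluorescent resorufin, read at 0 and 20 minutes. The preceding 5-minute room-temperature reaction used 2 nM LDHA, 0.2 mM sodium pyruvate and 0.06 mM NADH at pH 7.4.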
HEK293 tox: cytotoxic in the GLP-1 receptor inverse agonist counter-screen. HEK293 cAMP-luciferase reporter cells, luminescence, 24 h. Potency, µM (highest dose often 38.3 µM), most hits filed as inhibitors. actives 0.13% (n = 410,000). AID 624418;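 further: loss of luciferase light is scored as toxicity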
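MLSMR compounds, 24 hr on cells at 37 deg C/5% CO2; luminescence after luciferase reagent (12 min RT). Inhibition counted as the undesired cytotoxic outcome.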
IDH1 R132H inh: human IDH1 R132H inhibition; O75874; IDH1-R132H enzyme, NADPH consumption, diaphorase/resazurin fluorescence; Potency, µM (series often up to 76.6 µM), actives largely listed as inhibitors; actives 0.093% (n = 390,000); further: nearly all actives have a fitted effect of over 65% in size
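IDH1-R132H (0.5 ug/mL) preincubated 30 min with compound, then NADPH (0.016 mM) and alpha-KG (2 mM) added; 80 min at RT, pH 7.5. Remaining NADPH coupled via diaphorase/resazurin to fluorescence (540/590 nm); concentration-response curves normalized to no-enzyme control.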
GLP-1R inv ag: GLP-1 receptor (human) inverse agonism; Potency, µM (titrated, usually from 38.3 µM), most hits filed as inhibitors; P43220; actives 1.6% (n = 410,000); HEK293 GLP-1R CRE-luciferase, luminescence, 24 h; GLP-1R form is constitutively active; AID 624417; further: nearly all actives have a fitted effect of over 55% in size
Target sequence (P43220 whole entry, looked up): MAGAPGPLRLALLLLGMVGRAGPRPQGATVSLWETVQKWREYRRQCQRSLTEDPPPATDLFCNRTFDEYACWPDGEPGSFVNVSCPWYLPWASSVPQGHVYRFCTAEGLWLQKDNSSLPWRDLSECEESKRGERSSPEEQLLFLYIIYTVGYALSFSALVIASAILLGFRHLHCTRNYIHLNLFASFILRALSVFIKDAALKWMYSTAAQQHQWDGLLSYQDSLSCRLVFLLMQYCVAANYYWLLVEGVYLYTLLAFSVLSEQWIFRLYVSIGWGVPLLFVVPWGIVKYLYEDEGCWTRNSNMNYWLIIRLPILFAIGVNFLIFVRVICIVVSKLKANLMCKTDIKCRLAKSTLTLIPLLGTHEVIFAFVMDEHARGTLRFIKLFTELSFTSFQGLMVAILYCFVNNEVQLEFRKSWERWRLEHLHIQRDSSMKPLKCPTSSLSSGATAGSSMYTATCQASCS
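Luminescence readout: a drop in cAMP-driven luciferase signal flags inverse agonism at a constitutively active GLP-1R stably expressed in HEK293. Compound exposure lasted 24 hr at 37 deg C, 5% CO2.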
PTHR1 ag: activates the human parathyroid hormone receptor PTHR1 | AID 743266 | HEK293 GP2 PTHR1 cells, GloSensor cAMP luminescence, 1 h | Potency, µM (top dose mostly 115 µM), usual class: activators | actives 0.075% (n = 410,000) | Q03431; further: nearly all actives have a fitted effect of over 55% in size
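HEK-293-derived GP2 cells expressing PTHR1 and a GloSensor cAMP reporter, 3,000/well, plated overnight, given luciferin plus IBMX (each 0.5 mM as added) for 1 h at 37 °C, then compound for 1 h at 37 °C. Luminescence was read after 15 min at room temperature.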
GLP1R ag: activates the human GLP-1 receptor; P43220; actives 0.007% (n = 380,000); HEK293 GLP-1R CRE-luciferase, luminescence, 4-6 h; cells express a hypersensitive GLP-1R form; Potency, µM (titrated, usually from 45.6 µM), usual class: activators
Numbers stand for hits; . = inactive; ? = inconclusive; / = not tested or not shown. Unless noted, the call rests on the fitted dose curve; in most records, active means well fitted curve in the direction sought with a large enough effect; inconclusive means small, poorly fitted or top-dose-only effect, or another doubt; inactive means no such curve, though single readings can be large; an effect the other way counts as inactive or inconclusive.

SMILES	LDHA inh	HEK293 tox	IDH1 R132H inh	GLP-1R inv ag	PTHR1 ag	GLP1R ag
CCN(CC)C(=S)NC(=O)c1ccc(F)cc1	.	3.5µM	.	?	.	.
Cc1cccc(CS(=O)(=O)N2CCC(C(=O)Nc3ccccc3C(=O)NC(C)(C)C)CC2)c1	.	/	/	/	/	/
COc1ccc(/C=N/NC(=O)Cc2csc(Nc3cccc(C(F)(F)F)c3)n2)cc1C	.	?	.	7.9µM	.	.
CN1CCN(C(=O)c2ccccc2N(Cc2ccccc2)S(=O)(=O)c2ccccc2)CC1	.	.	.	?	.	.
Cc1ccc(Sc2ccc(NC(=O)CCN3C(=O)NC4(CCCC4)C3=O)cc2)c(C)c1	.	.	.	11.2µM	.	.
CCN(CC)CCCNC(=O)c1cc2c(-c3ccc(Cl)cc3)nn(C)c2s1	.	?	.	3.5µM	.	.
O=C(NCCN1CCOCC1)c1nn2c(C(F)(F)F)cc(-c3cccs3)nc2c1Cl	.	/	/	/	/	/
CCC(=O)N(CCC(Cc1ccccc1)c1ccco1)Cc1ccco1 (stereo unspecified)	.	.	.	?	.	.
O=c1c2ccc(F)cc2sn1-c1ccccc1	.	?	.	?	.	.
CCOc1ccc(Br)cc1S(=O)(=O)Nc1ccc(-c2cn3ccc(C)nc3n2)cc1	.	/	/	/	/	/
COC(=O)c1ccc(CSc2ccccc2NC(=S)Nc2cccc(SC)c2)o1	.	.	.	13µM	.	.
Nc1nc(-c2ccc(NC(=O)c3ccco3)cc2)cs1	.	.	.	7.94µM	.	.
N#Cc1ccc2c(c1)OCCO2	.	/	/	/	/	/
Cc1ccccc1NC(=O)CN(c1ccc(Cl)cc1Cl)S(=O)(=O)c1ccccc1	.	.	.	?	.	/
ClC(/C=N/N1CCN(Cc2ccc(Cl)cc2)CC1)=C/c1ccccc1	.	/	/	/	/	/
COc1ccc(/C=C/C(=O)c2ccc(C)c([N+](=O)[O-])c2)cc1O	.	?	.	.	.	.
O=C(Nc1ccc(Cl)cc1)N1CCC(CO)(Cc2ccccc2)CC1	.	.	.	7.9µM	.	.
O=C(CN1CCN(C(=O)CCc2ncc(-c3ccccc3F)o2)CC1)Nc1ccccc1Cl	.	/	/	/	/	/
Cc1ccsc1C(=O)Nc1ccccc1Cc1ccccc1	.	/	/	/	/	/
Cc1ccc(C(=O)Nc2ccc3ccccc3c2)cc1	.	.	.	5µM	.	.
O=C(/C=C/c1ccc(Br)cc1)c1ccc(Cl)cc1	.	/	/	/	/	/
CC1(C)CC2CC(C)(CN2C(=O)Cc2ccccc2)C1 (stereo unspecified)	.	.	.	?	.	.
Cc1cccc(NC(=O)NCc2nc(-c3cccc(C)c3)no2)c1	.	/	/	/	/	/
COc1ccc(CCn2c(N)cc(=O)[nH]c2=S)cc1OC	.	.	.	.	.	10µM
O=C(CC(c1ccccc1)c1cc(Br)ccc1O)NCc1ccco1 (stereo unspecified)	.	.	.	11µM	.	.
SMILES	LDHA inh	HEK293 tox	IDH1 R132H inh	GLP-1R inv ag	PTHR1 ag	GLP1R ag
COc1cccc(CN(C)CC(O)COc2cc(Cl)ccc2Cl)c1 (stereo unspecified)	.	.	.	10µM	.	.
COc1ccccc1N1CCN(C2CCN(S(=O)(=O)c3ccc(NC(C)=O)cc3)CC2)CC1	.	.	.	.	.	.
CCC(=O)Oc1c(S(=O)(=O)c2ccc(C)cc2)c(C)nn1C(C)(C)C	.	?	.	?	.	.
CC(=O)N(C)C[C@@H]1Oc2ncc(Br)cc2C(=O)N([C@H](C)CO)C[C@@H]1C	-33.6	.	.	.	.	.
COC(=O)c1ccc(C23CC4(C2)[C@H](CN(Cc2cccnc2)[C@@H]4c2ccccc2)C3c2ccccc2)cc1 (stereo partly specified)	.	.	.	8.91µM	.	.
COc1ccc(N2CCN(c3ncnc4scc(-c5ccc(F)cc5)c34)CC2)cc1	.	.	.	?	.	.
O=C(Oc1ccc(Cl)c2cccnc12)c1cccnc1	.	?	.	3.2µM	.	.
CCSc1nc(-c2ccc(C)cc2)nc2c1COC(C)(C)C2	.	/	/	/	/	/
CCN(C(=O)c1cc2c(s1)-c1ccccc1OC2)c1cc(Cl)ccc1OC	.	.	.	?	.	/
O=C(CN1C(=O)c2cccc3cccc(c23)C1=O)N1CCCCCC1	.	.	.	7.9µM	.	.
COc1cc(NC(=O)CCN2CCN(C/C=C/c3ccccc3)CC2)cc(OC)c1	.	.	.	10µM	.	.
Cc1cccc(C)c1OCCN	.	/	/	/	/	/
C/C(=N\NC(=S)NCCc1ccccc1)c1ccc(Cl)cc1	.	?	.	10µM	.	?
CCOC(=O)c1cn[nH]c1S(=O)(=O)N(CC(C)C)CC(C)C	.	/	/	/	/	/
CCCC(=O)Oc1c(S(=O)(=O)c2ccc(C)cc2)c(C)nn1C(C)(C)C	.	?	.	5.6µM	.	.
CCNC(=O)NC(=O)C(C)N(C)CC(=O)Nc1cccc2ccccc12 (stereo unspecified)	-33	/	/	/	/	/
O=C(N/N=C/c1cccc(OCCCOc2ccccc2Cl)c1)c1ccccc1	.	/	/	/	/	/
CC(=O)N/N=C/c1ccc([N+](=O)[O-])o1	/	/	/	/	/	.
CCn1c(=O)n(CCC(=O)N(C)CC(=O)Nc2ccccc2Br)c2ccccc21	.	/	/	/	/	/
CSc1ccc(/C=N/NC(=O)c2ccc(C)c(C)c2)cc1	-48	.	.	?	.	.
Cc1cc(-c2nnc3n2N=C(c2ccccc2)CS3)n[nH]1	.	.	.	.	.	.
Cc1ccc(-c2ccc(/C=N/c3ncn[nH]3)o2)cc1Cl	.	?	.	8.9µM	.	.
Cc1ccc(S(=O)(=O)N2CCOCC2)cc1NC(=O)CNCc1cccnc1	-40.2	.	.	.	.	.
Cc1ccc(C)c(NC(=S)c2ccccn2)c1	.	?	.	?	.	.
CCOc1ccc(CN2CCN(Cc3cc4c(cc3Cl)OCO4)CC2CCO)cc1 (stereo unspecified)	.	.	.	7.9µM	.	.

Compound activity deposited in PubChem by National Center for Advancing Translational Sciences (NCATS).
